HSF1 inhib – HSF1 inhibition | NIH3T3-HGL HSE-luciferase, MG132-induced, luminescence 8 h; hits give low values | activity change, negative = inhibition, % at 7.5 µM (by protocol) | actives 0.77% (n = 300,000);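 active = more than half of replicate wells show activity change below -50%, luminescence cut by over half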;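 also: luciferase reports HSF-1 transcriptional activity via heat shock element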
ARNT TACC3 PPI – disruptors of human ARNT/TACC3 interaction. inhibition, % at 9.99 µM. Q9Y6A5. actives 0.66% (n = 390,000). AlphaScreen His-ARNT PAS-B/GST-TACC3 binding, luminescence; TACC3 fragment carries E629A point mutation. AID 623870;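 active = mean inhibition of replicates at least 50% and at least half of replicates each reaching 50%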
HSF1 activator – increases HSF-1 driven luciferase reporter signal. actives 1.7% (n = 300,000). activation, % at 9 µM. NIH3T3-HGL HSF-1 luciferase reporter, MG132, 8 h; 100% = twice DMSO control signal. AID 504408;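 active = mean replicate activation of at least 50% with a set share of replicates each reaching 50%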
HSP90 refold inh – HSP90 refolding inhibition in rabbit reticulocyte lysate. luciferase refolding luminescence, 3 h. inhibition, % at 5.6 µM. actives 0.91% (n = 290,000);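 active = inhibition above the screen-wide mean plus 3 SD, computed separately per campaign, cut at about 16% in these data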;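 also: inhibitors lower the luminescence because luciferase stays unfolded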
HIF activator – HIF pathway transcriptional activation; activation, % at 7.5 µM (by protocol); U2OS HRE-luciferase reporter, luminescence; normalized: DMSO 0%, desferrioxamine 100%; actives 0.32% (n = 300,000);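 active = mean activation of at least 10% of the iron chelator positive control signal, with at least half of replicates also reaching 10%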
ARNT Alpha ctr – counter-screen for ARNT/TACC3 inhibitors: AlphaScreen artifacts; AID 651705; His-ARNT PASB-GST AlphaScreen artifact counter-screen, luminescence; actives 50% (n = 1,200); shares compounds with ARNT TACC3 PPI; AC50, µM (titrated, usually from 68 µM);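 active = every separate test run was called active for a drop in luminescence, with AC50 within twice the top valid dose, actives reach about 71 µM in these data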
Of the large screens only hits and unclear results are named; the others gave an inactive call (follow-up assays come after a bar, where shown). A selection: hits, their analogues and other compounds. The true share with any hit is near 3.1%.

N#CC1(c2ccccc2)CCN(C2CC(=O)N(c3cccc(F)c3)C2=O)CC1 (configuration not stated)	none
Oc1cccc2cccnc12	none (no result: ARNT TACC3 PPI)
O=C(Cc1cccnc1)N1CCCCN2[C@H](CO)[C@@H](c3ccc(/C=C/c4ccccc4)cc3)[C@H]2C1	none (no result: HSF1 inhib, HSF1 activator, HSP90 refold inh, HIF activator)
Oc1ccc(CN2CCC3CCCCC3C2)c2cccnc12 (configuration not stated)	none (no result: HSF1 inhib, ARNT TACC3 PPI, HSF1 activator, HSP90 refold inh, HIF activator) | ARNT Alpha ctr 3.3µM
N#CC1(c2ccccc2)CCN(Cc2ccc(O)c3ncccc23)CC1	none (no result: HSF1 inhib, ARNT TACC3 PPI, HSF1 activator, HSP90 refold inh, HIF activator) | ARNT Alpha ctr 5.9µM

Assay outcomes from PubChem BioAssay.
